Results published in PubChem BioAssay (NCI).
Compounds without any hit were thinned out: in the full panel of roughly 83,000, 20% have a hit.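 A percent growth of 40 corresponds to 60% growth inhibition; 0 means no net growth; -100 means all cells died. Active threshold: below 10.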 Activity calls are given as the source filed them.

Each compound was assayed on SF-295 CNS (assay: NCI-60 one-dose screen, 48 h (100 = growth as untreated, 0 = no growth, -100 = all killed)). Details: 10 µM unless noted.

SMILES | growth
O=C1/C(=C/c2cccc3cnccc23)Cc2cc(F)ccc21 | 88.4% (inactive)
COC(OC)C1(c2ccccc2)NC(=O)NC1=O (stereo unspecified) | 121% (inactive)
c1cncc(-c2nc3ccccc3[nH]2)c1 | 118% (inactive)

The compounds below were run on SF-539 CNS in the same assay as above. Details: 10 µM unless noted.

SMILES | growth
COC(=O)c1oc2c(C(=O)/C=C/c3ccc(OC)cc3)c(OCCN3CCOCC3)ccc2c1C | -34% (active)
CN(C)c1ccc(/C=N/n2c(-c3cc(F)c(Cl)cc3Cl)nn(CN3CCOCC3)c2=S)cc1 | 97.1% (inactive)
CS(=O)(=O)OCC(COS(C)(=O)=O)C(c1ccccc1)c1ccccc1 | 118% (inactive)
Nc1ncnc2c1c(C(F)(F)F)cn2[C@@H]1O[C@H](CO)[C@@H](O)[C@H]1O | -31.7% (active)
Cc1nccc2c3ccc(OCc4cn(Cc5ccc(Br)cc5)nn4)cc3n(CCCc3ccccc3)c12 | 77% (inactive)
[2H]c1nc(Nc2ncc(F)c(-c3cc(F)c4nc(C)n(C(C)C)c4c3)n2)c([2H])c([2H])c1CN1CCN(CC)CC1 | 67.2% (inactive)
COc1cc(/C=C2/Oc3cc4occc4c(OC)c3C2=O)ccc1OCC(=O)Nc1ccncc1 | 97% (inactive)
COc1ccc2c(c1)OC(N)=C(C#N)C2c1ccc(F)cc1 (stereo unspecified) | 19.2% (inactive)
CCCCCCCCCCCCCCCCNc1ccccc1 | 97.1% (inactive)
O=C(Nc1ccc(-n2ccc3c(NC(=O)c4ccccc4)ncnc32)cc1)c1cccc(C(F)(F)F)c1 | 35.5% (inactive)
COc1ccc(/C(Cl)=N/N=C(\Cl)c2cc(OC)c(OC)c(OC)c2)cc1OC(C)=O | 93.3% (inactive)
O=C1C(Cl)=C(Nc2ccccc2)C(=O)C(Cl)=C1Nc1ccccc1 | 106% (inactive)
O=C(Nc1ccc(-n2cc(-c3ccncc3)c(-c3ccc(O)c(Cl)c3)n2)cc1)c1cc(C(F)(F)F)cc(C(F)(F)F)c1 | 57.7% (inactive)
CCn1c(C)nc([N+](=O)[O-])c1Sc1nc(N)nc2nc[nH]c12 | 26.7% (inactive)
Cc1cn(C2CC(N=[N+]=[N-])C(COP(=O)(O)OP(=O)(O)OP(=O)(O)O)O2)c(=O)[nH]c1=O (stereo unspecified) | 114% (inactive)
COc1cc(/C=C\c2cc(/C=C\c3ccc(O)c(OC)c3)n(C(=O)CNc3ccccc3OC)n2)ccc1O | 42% (inactive)
COc1ccc(Cl)cc1NC(=O)c1cc2c([nH]1)-c1nc(NC(=O)C(C)C)sc1CC2 | 26% (inactive)
O=C(/C=C/c1ccco1)c1cccc(Nc2nc(Nc3ccccc3)nc(Nc3ccccc3)n2)c1 | 94.4% (inactive)
O=C(Nc1ccc(-n2ccc3c(NC(=O)c4ccccc4)ncnc32)cc1)Nc1ccc(Cl)c(C(F)(F)F)c1 | 13.5% (inactive)

SMILES | growth
CN(C)CCCOc1c(Br)cc(/C=C/C(=O)N(C)CCc2cc(Br)c(OCCCN(C)C)c(Br)c2)cc1Br | -75.5% (active)
C=C(C)[C@@H]1C/C=C(\COC(=O)[C@H](OC(C)=O)C(NC(=O)c2ccccc2)c2ccccc2)CC[C@H]2O[C@]2(C)CC/C=C(\C)CC1 (stereo partly specified) | 81.1% [5 µM] (inactive)
COc1ccc(Cl)cc1NC(=O)c1cc2c([nH]1)-c1nc(NC(=O)C(C)(C)C)sc1CC2 | -14.6% (active)
CC1CCC(C(C)C)C(NN)C1 (stereo unspecified) | 103% (inactive)
Cl[C@@H]1CCO[C@H](c2cc3ccccc3c3ccccc23)C1 | 95% (inactive)
C[C@]12CC[C@@H]3c4ccc(O)c(N)c4CC[C@H]3[C@@H]1CC[C@@H]2O | 106% (inactive)
COc1ccc(/C=C/C(=O)c2ccc(-n3cc(CN4CCN(c5cc6c(cc5F)c(=O)c(C(=O)O)cn6C5CC5)CC4)nn3)cc2)cc1OC | 7.09% (active)
COc1ccc(-c2nn(-c3ccc(NC(=O)c4ccc(Cl)c(C(F)(F)F)c4)cc3)cc2-c2ccncc2)cc1Cl | 9.99% (active)
O=C(O)c1cc2ccccc2cc1Nc1ccccc1 | 74.2% (inactive)
COc1ccc(Cn2cc3c(c2-c2cc(OC)c(OC)c(OC)c2)CCc2c(CO)noc2-3)cc1 | 3.55% (active)
COc1cc(C(=O)N2CCN(C(=O)c3cc(OC)c(OCc4ccccc4)cc3N)CC2)c(N)cc1OCc1ccccc1 | 104% (inactive)
Nc1ccc(S(=O)(=O)Nc2ccnn2-c2ccccc2)cc1 | 103% (inactive)
COc1ccc(-c2nnc(SCC(=O)Nc3ccc(C(=O)/C=C/c4ccccc4)cc3)o2)cc1OC | 95.7% (inactive)
CCC(N)(C(=O)O)c1ccc(F)cc1 (stereo unspecified) | 109% (inactive)
COc1ccc(-c2c(C#N)cnc(N)c2-c2nc3cc(C)c(C)cc3[nH]2)cc1 | 92% (inactive)
CC(C)(C)NCC(O)COc1c(Br)c(Br)c(Br)c2c1OC(C)(C)C2 (stereo unspecified) | -84.5% (active)
O=C1/C(=C/c2cccc3cnccc23)Cc2cc(F)ccc21 | 94.1% (inactive)
COC(OC)C1(c2ccccc2)NC(=O)NC1=O (stereo unspecified) | 114% (inactive)
c1cncc(-c2nc3ccccc3[nH]2)c1 | 97.8% (inactive)
